# In the library only some 6.9% were active in any assay of this set; here they are far more common.
# M1 antag: antagonists of rat M1 muscarinic receptor; B-score at 10 µM; 3.4% of 64,000 active; CHO-M1 cells, Fluo-4 calcium, ACh EC80 antagonist mode; stronger effect = lower value; AID 628; P08482;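 active means calcium fluorescence response, raw or row-and-column corrected B-score, differing from the plate sample mean either way at a set confidence level, mostly lower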
# FXIIa mix inh: factor XIIa (human) inhibition, mixture screen | P00748 | purified FXIIa, fluorogenic substrate, pooled mixtures | inhibition, % at 5 µM | 0.2% of 62,000 active | AID 684;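 further: 0% = enzyme without compound and 100% = no enzyme blank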
# M1 agonist: agonists of M1 muscarinic receptor | CHO-M1 cells, Fluo-4 calcium fluorescence, agonist mode; stronger effect = higher value | AID 626 | B-score at 10 µM | 3% of 64,000 active;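 active means fluorescence rise, raw or as B-score row- and column-corrected plate score, outside the 99.7% band of its plate's samples, either direction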
# FXIa inh mix: factor XIa (human) inhibition, mixture screen; P03951; purified FXIa, fluorogenic substrate, pooled mixtures; inhibition, % at 5 µM; 0.19% of 62,000 active; AID 680;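 further: each value is inhibition by a whole ten-compound pool holding the compound; 0% = enzyme with no mixture and 100% = wells lacking enzyme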
# JNK3 blocker: blocks human JNK3 kinase activity; purified JNK3 kinase activity, HTS; inhibition, % at 8 µM; 0.61% of 60,000 active; in the data active means inhibition above about 17%;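 further: 0% = DMSO and 100% = reference inhibitor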
# Her2 expr inh: lowers expression of human Her2 kinase; P04626; 0.69% of 65,000 active; SKBR-3 HER2 protein level, AlphaScreen, 18-24 h; stronger effect = lower value; HER2 level % of control, % at 10 µM; AID 645;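 active means HER2 level under 5% of the carrier-only control; inconclusive means no clear call, values can overlap the other calls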;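 further: 100% = DMSO carrier and 0% = 500 nM PU-H71 HSP90 inhibitor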
# M1 ag confirm: rat M1 muscarinic agonism, confirmation. CHO-M1 cells, Fluo-4 calcium fluorescence, agonist mode; actives lie on both sides. 19% of 1,700 active. fluorescence change (max-min) at 10 µM. shares compounds with M1 agonist;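 active means fluorescence change differs from the solvent-only DMSO control mean at a set confidence level in both duplicate runs; inconclusive means differs from solvent-only control mean in just one of two runs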;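 further: an EC20 dose of acetylcholine follows compound addition during the same imaging run; raw fluorescence intensity difference in instrument units with no normalization to controls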
# M4 ag counter: counter-screen for M1 agonists: activity at rat M4 receptor; CHO M4/Gqi5 cells, Fluo-4 calcium fluorescence, agonist mode; actives lie on both sides; shares compounds with M1 agonist; fluorescence change (max-min) at 10 µM; 9% of 1,700 active;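 active means fluorescence change differing from the plate's solvent-only control wells at 99.7% confidence in both duplicates, whether higher or lower; inconclusive means differs from solvent controls in only one of two duplicates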
# Target sequence (P08485 whole entry, looked up): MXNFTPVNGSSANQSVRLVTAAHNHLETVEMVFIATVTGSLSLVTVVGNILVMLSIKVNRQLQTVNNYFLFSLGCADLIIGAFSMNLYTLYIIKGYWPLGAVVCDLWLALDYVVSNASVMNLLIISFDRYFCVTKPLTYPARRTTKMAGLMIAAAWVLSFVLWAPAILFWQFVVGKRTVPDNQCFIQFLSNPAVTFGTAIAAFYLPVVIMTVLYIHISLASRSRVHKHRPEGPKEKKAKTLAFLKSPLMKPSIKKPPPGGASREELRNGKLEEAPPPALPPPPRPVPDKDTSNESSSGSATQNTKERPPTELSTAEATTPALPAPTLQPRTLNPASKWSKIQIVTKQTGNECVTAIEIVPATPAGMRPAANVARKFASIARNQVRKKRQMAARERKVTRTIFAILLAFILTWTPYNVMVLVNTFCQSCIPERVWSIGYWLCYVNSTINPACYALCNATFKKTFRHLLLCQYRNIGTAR
# Numbers without * were called inactive; ? = inconclusive; · = not tested or not shown. Unless noted, no stated cut-off is given here; in the data, active means inhibition above about 20% (passing the limit was not always enough); inactive means the rest.
SMILES,M1 antag,FXIIa mix inh,M1 agonist,FXIa inh mix,JNK3 blocker,Her2 expr inh,M1 ag confirm,M4 ag counter
COC(=O)/C=c1/s/c(=C(/C#N)C(=O)N2CCCCC2)n(-c2ccccc2)c1=O,0.0695,0.0,0.0472,14.6,-6.0,67.8,·,·
O=C(NCCc1ccc(Cl)cc1)c1cnc2n(c1=O)CCS2,-0.0983,6.8,-2.85*,2.1,1.0,87.8,?,-75.5
O=C(CNCCC1=CCCCC1)Nc1ccccc1N1CCCCC1,-0.0017,-0.8,0.914,-19.6,0.6,84.6,·,·
CC1CCCN(Cc2nc3c(c(=O)n(C)c(=O)n3C)n2CCCc2ccccc2)C1 (stereo not given),-0.00647,·,2.35*,·,-1.9,90.6,·,·
CCOc1ccccc1C(=O)NCC(=O)OCC(=O)N1C(C)CCCC1C (stereo not given),-0.299,4.8,-2.55*,9.8,-3.2,97.0,?,-83.7*
CC1CN(C2CCN(C(=O)c3ccccc3)CC2)CC(C)O1 (stereo not given),0.0246,·,-0.398,·,-0.3,113.2,·,·
Cc1cc(N2CCN(c3ccccc3)CC2)n2c(n1)nc1ccccc12,-0.407,1.1,7.49*,2.4,4.3,103.5,-31.7*,-63.1
Cc1ccc(/C=c2\s/c(=C(/C#N)C(=O)N3CCCC3)n(Cc3ccco3)c2=O)s1,-0.0884,11.1,2.97*,11.8,-4.8,143.2,1.97,3.25
COc1cccc(CN(C)CC(=O)NC(=O)NCc2ccco2)c1,-0.494,2.7,-0.624,2.4,-4.5,82.2,·,·
CCNC(=O)C1CC(=O)N(c2ccc(Br)cc2)C1 (stereo not given),-0.298,-18.6,0.0153,-17.7,-1.6,74.4,·,·
O=C(Nc1ccccc1)N1CCN(Cc2ccc3c(c2)OCO3)CC1,-0.00785,0.1,0.017,-3.0,3.7,91.9,·,·
CCC(C)c1ccc(O)c(NC(=O)c2cccnc2)c1 (stereo not given),-0.736,0.6,0.0312,-2.1,2.9,68.7,·,·
CC1(C)CC(=O)C=C(Nc2ccccn2)C1,0.499,0.1,-1.16,1.4,1.8,97.4,·,·
Oc1c(/C=N/c2ncn[nH]2)ccc2ccccc12,-0.0454,4.3,4.92*,2.1,-1.9,86.1,22.2,?
COc1cccc2c(=O)c(SC(F)(F)C(F)C(F)(F)F)c(C)[nH]c12 (stereo not given),0.76,·,0.885,·,1.9,73.7,·,·
O=C1CC(c2ccncc2)c2cc3c(cc2N1)OCO3 (stereo not given),0.0734,3.4,2.45*,6.2,-2.3,109.4,-8.09,?
CCc1c(C(=O)Nc2ccncc2)csc1C,-0.614,2.3,-0.64,-1.2,1.6,118.0,·,·
CCc1nn(CC(=O)N2CCN(Cc3ccc4c(c3)OCO4)CC2)c(=O)c2cc3occc3n12,-0.332,9.3,0.74,4.9,0.4,95.1,·,·
CC(C)(C)NC(=O)COC(=O)c1snc(C(=O)NC2CCCCC2)c1N,-0.961*,-17.0,4.94*,6.6,-4.2,42.9,-19.6,?
O=C(Nc1cccc(-c2nc3ccccc3[nH]2)c1)c1cccc(NC(=O)c2ccco2)c1,-0.977,1.9,5.09*,3.4,18.9*,-17.3*,-4.8,-21.3
CN1[C@@H](CC(=O)c2ccccc2)CCC[C@H]1C[C@H](O)c1ccccc1,-8.45*,1.0,34.4*,-3.8,1.6,128.6,·,·
Cc1c(Br)cc(C(=O)OC2CCN(C)CC2)c(C)c1C,-0.882,2.7,-0.319,1.5,0.9,139.3,·,·
CC1(C)CC(=NO)CC(C)(C)N1,0.726,-0.2,0.144,0.1,-7.2,106.3,·,·
Clc1ccc(Cl)c(-c2ccc(/C=N/c3ncn[nH]3)o2)c1,0.539,7.1,-1.03,12.0,2.4,77.1,·,·
O=C(Nc1ccc2c(c1)OCO2)c1cccc2c1C(=O)N(Cc1cccnc1)C2,1.28,3.0,-0.00435,0.1,2.8,75.0,·,·

# Compound activity: PubChem BioAssay, several laboratories
